pCIP destab = p/CIP-EGFP fusion destabilizers, primary screen, fluorescence, F442A cells | AID 1984, 2009 | Q05BA5 | hit rate 0.01% among 290,000 | decrease of EGFP signal, % at 10 µM | 16 h;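 active = EGFP signal decrease of at least 30% at 10 µM or well 3 SD below plate mean, unless failing retest; inactive = the rest, including hits failing retest or dose response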
HSF-1 act = HSF-1 activators, primary screen, NIH3T3-HGL cells, MG132 stress, luminescence, single point; NIH3T3-HGL HSF-1 luciferase reporter, 8 h; 100% = twice DMSO control signal; activation, % at 9 µM; hit rate 1.7% among 300,000;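 active = mean replicate activation of at least 50% with a set share of replicates each reaching 50%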;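 also: 0% = median of the neutral control wells and 100% = twice that signal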
Hsp70 activator = Hsp70 transcriptional activators, primary screen, cell-based, HeLa, Hsp70 promoter luciferase, luminescence, 10 µM | HeLa Hsp70 promoter luciferase reporter; scaled: vehicle 0, proteasome-inhibitor control 100% | activation, % at 10 µM | hit rate 0.04% among 200,000 | AID 1203, 2008;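 active = activation above the mean across all tested compounds plus 3 SD, cutoff set per campaign, cut at about 5.5% in these data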;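 also: 100% = MG132 at 30 µM as the positive control and 0% = DMSO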
HSP90 refold inh = HSP90 inhibitors, primary screen, cell lysate, luminescence; hit rate 0.91% among 290,000; Rabbit reticulocyte lysate, luciferase refolding luminescence, 3 h; AID 1789, 2009; inhibition, % at 5.6 µM;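 active = inhibition above the screen-wide mean plus 3 SD, computed separately per campaign, cut at about 16% in these data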;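 also: 0% = DMSO wells and 100% = 60 µM geldanamycin wells; inhibitors lower the luminescence because luciferase stays unfolded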
NALP1 inh = NALP1 inflammasome inhibitors in reconstituted yeast, colorimetric, S. cerevisiae, triplicate retest | S. cerevisiae NALP1/ASC/caspase-1 growth, X-gal OD620, 72 h | inhibition, % at 10 µM | hit rate 0.61% among 280,000 | AID 2071, 2009; in the data active = inhibition mostly above about 24%, no sharp cut-off; inactive = mostly below about 32%
HSF1 inhib = HSF1 inhibitors in luciferase reporter cells, primary screen, cell-based, NIH3T3, luminescence; NIH3T3-HGL HSE-luciferase, MG132-induced, luminescence 8 h; stronger effect = lower value; activity change, negative = inhibition, % at 7.5 µM (by protocol); hit rate 0.77% among 300,000;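 active = more than half of replicate wells show activity change below -50%, luminescence cut by over half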;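 also: luciferase reports HSF-1 transcriptional activity via heat shock element; 0% = median of DMSO wells and -100% = zero luminescence signal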
HSP90 confirm = HSP90 inhibitors, confirmation, cell lysate, luminescence; hit rate 64% among 2,300; inhibition, % at 5.9 µM; rabbit reticulocyte lysate, luciferase refolding luminescence, 3 h; AID 1846, 2009; shares compounds with HSP90 refold inh; in the data active = inhibition above about 18%;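 also: 0% = vehicle wells and 100% = reference inhibitor wells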
FLuc counter = firefly luciferase inhibitors, HSP90 counter-screen, confirmation, artefact control for HSP90 inhibitor project, biochemical, luminescence, triplicate | shares compounds with HSP90 refold inh | purified native firefly luciferase | inhibition, % at 5.9 µM | hit rate 48% among 2,300 | AID 1847, 2009;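 active = inhibition above the mean inhibition of all tested sample wells plus 3 SD, cut at about 10% in these data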;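 also: 0% = DMSO with luciferase and 100% = wells lacking luciferase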
Target sequence (P08659 whole entry, looked up): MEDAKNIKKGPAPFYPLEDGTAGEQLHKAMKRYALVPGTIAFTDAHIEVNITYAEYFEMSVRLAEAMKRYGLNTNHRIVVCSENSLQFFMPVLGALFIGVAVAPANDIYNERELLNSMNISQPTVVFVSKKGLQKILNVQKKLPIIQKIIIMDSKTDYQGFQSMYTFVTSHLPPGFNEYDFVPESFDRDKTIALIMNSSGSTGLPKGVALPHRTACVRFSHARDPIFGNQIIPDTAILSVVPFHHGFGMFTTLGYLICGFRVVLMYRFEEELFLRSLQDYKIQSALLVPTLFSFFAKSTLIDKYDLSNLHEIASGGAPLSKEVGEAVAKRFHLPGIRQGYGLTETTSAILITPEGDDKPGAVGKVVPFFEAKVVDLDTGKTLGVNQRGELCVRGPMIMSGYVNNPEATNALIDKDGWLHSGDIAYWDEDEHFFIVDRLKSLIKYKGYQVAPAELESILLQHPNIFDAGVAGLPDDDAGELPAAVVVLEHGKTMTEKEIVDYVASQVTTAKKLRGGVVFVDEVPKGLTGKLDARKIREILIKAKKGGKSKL
Starred values were filed as active, the others as inactive. Hits are enriched below; roughly 3.8% of the tested compounds scored in any of these assays.

Screening O=C(Nc1ccc(NC(=O)C2CCCCC2)cn1)c1ccco1 returned pCIP destab 8, HSF-1 act 26, Hsp70 activator 0, HSP90 refold inh 22*, NALP1 inh 14, HSF1 inhib 8, HSP90 confirm 55* and FLuc counter 47*.
For CCC(=O)Nc1cc2nn(-c3ccc(C)cc3)nc2cc1C the results were pCIP destab 1, HSF-1 act -67, Hsp70 activator 0, HSP90 refold inh 51*, NALP1 inh 12, HSF1 inhib -62*, HSP90 confirm 75* and FLuc counter 67*.
Cc1ccc(C(C)(C)NC(=O)C2CCC(=O)N(CC3CCCCC3)C2)cc1 (configuration not stated) was read as pCIP destab 6, HSF-1 act 2, HSP90 refold inh -6, NALP1 inh 5 and HSF1 inhib 1.
Screening Oc1c(Cl)cc(Cl)cc1/C=C/c1ccc2cccc(O)c2n1 returned pCIP destab -251, HSF-1 act 14, Hsp70 activator 1, HSP90 refold inh -3, NALP1 inh 4 and HSF1 inhib 9.
`COc1ccc(/C=C/C(=O)C(C(N)=O)=C2SCCS2)cc1` gave pCIP destab -9, HSF-1 act 48, Hsp70 activator 0, HSP90 refold inh 1, NALP1 inh 20 and HSF1 inhib 14.
Screening CCOC(=O)Cc1nnc(NC(=O)CSc2nnc3c(n2)[nH]c2ccccc23)s1 returned pCIP destab 5, HSF-1 act -2, Hsp70 activator 0, HSP90 refold inh -1, NALP1 inh -6 and HSF1 inhib -2.
`O=C(COC(=O)c1ccccc1NC(=O)c1ccccc1)c1cccc([N+](=O)[O-])c1` gave pCIP destab 3, HSF-1 act 31, Hsp70 activator 0, HSP90 refold inh -1, NALP1 inh 24 and HSF1 inhib 10.
`CC(=O)c1c(C)[nH]c(C(=O)Nc2ccc(C)cn2)c1C` gave pCIP destab -5, HSF-1 act 23, Hsp70 activator 0, HSP90 refold inh 27*, NALP1 inh 2, HSF1 inhib 0, HSP90 confirm 79* and FLuc counter 70*.
`O=C(Nc1ccc2ccccc2c1)c1ccc(Cl)cc1` gave pCIP destab 6, HSF-1 act -3, HSP90 refold inh 23*, NALP1 inh 17, HSF1 inhib -7, HSP90 confirm 37* and FLuc counter 17*.
Screening CC(C)CNC(=O)c1cc(-c2ccc3c(c2)OCO3)on1 returned pCIP destab -13, HSF-1 act 7, HSP90 refold inh 31*, NALP1 inh 15, HSF1 inhib 24, HSP90 confirm 38* and FLuc counter 24*.
`O=C(Nc1ccc(N2CCOCC2)cc1)c1cnccn1` gave pCIP destab -6, HSF-1 act 22, HSP90 refold inh 46*, NALP1 inh 31, HSF1 inhib 1, HSP90 confirm 67* and FLuc counter 44*.
`Cn1c(=O)[nH]c(=O)c2c1nc(Br)n2CC(O)COCc1ccccc1` (configuration not stated) gave pCIP destab -7, HSF-1 act -19, Hsp70 activator 0, HSP90 refold inh 17*, NALP1 inh -3, HSF1 inhib 0, HSP90 confirm 0 and FLuc counter -1.
CN(C)c1ccc(Nc2ccc([N+](=O)[O-])cn2)cc1 was read as pCIP destab 3, HSF-1 act 19, HSP90 refold inh -4, NALP1 inh 17 and HSF1 inhib 17.
